Source: PubChem BioAssay
Shown is part of a subset that was picked to be rich in hits.
RE007 growth inh – less growth of the S. pombe RE007 Vpr strain | S. pombe RE007 Vpr strain, BacTiter-Glo ATP luminescence, 24 h | 0.21% of 360,000 active | Potency, µM (highest dose often 92.2 µM), hits mostly inhibitors; active = well fitted falling curve with a large enough effect; inconclusive = small, poorly fitted or top-dose-only effect; inactive = no such curve, though single readings can be large or run the other way; note: nearly all actives have a fitted effect of over 50% in size
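Fission yeast strain RE007, carrying one chromosomally integrated HIV-1 vpr copy, was seeded at OD 0.01 in PMG+AL medium with 23 nL pinned compound. After 24 h at 30 °C and 99% humidity, viability was read by BacTiter-Glo luminescence.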
Tb PYK inh – T. brucei pyruvate kinase inhibition; 0.12% of 410,000 active; Q57TT1; Potency, µM (doses to about 76.8 µM), most hits filed as inhibitors; TbPYK enzyme, Kinase-Glo Plus ATP luminescence, 45 min; note: nearly all actives have a fitted effect of over 50% in size
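Readout: single end-point luminescence (Kinase-Glo Plus, 10 min). Reaction conditions were TbPYK/substrate plus 130 uM ADP, 45 min at RT, pH 7.2 TEA buffer. No-enzyme wells served as controls, and data were normalized before concentration-response fitting.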
LmPK inh – inhibitors of Leishmania mexicana pyruvate kinase; 0.37% of 290,000 active; Q27686; Potency, µM (top dose mostly 57.5 µM), actives largely listed as inhibitors; purified LmPK, Kinase-Glo ATP luminescence, 1 h
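Purified LmPK (0.1 nM) converted ADP (0.1 mM) to ATP with PEP (0.5 mM) in imidazole buffer pH 7.2 with KCl and MgCl2, 1 h at room temperature. ATP was read by Kinase-Glo luminescence; data normalized to uninhibited and no-enzyme controls.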
FBPA Giardia inh – inhibitors of Giardia lamblia fructose-1,6-bisphosphate aldolase. A8B2U2. purified Giardia FBPA. Potency, µM (series often up to 59.6 µM), hits mostly inhibitors. 0.71% of 290,000 active. AID 2451; note: nearly all actives have a fitted effect of over 55% in size
Target sequence (A8B2U2 whole entry, looked up): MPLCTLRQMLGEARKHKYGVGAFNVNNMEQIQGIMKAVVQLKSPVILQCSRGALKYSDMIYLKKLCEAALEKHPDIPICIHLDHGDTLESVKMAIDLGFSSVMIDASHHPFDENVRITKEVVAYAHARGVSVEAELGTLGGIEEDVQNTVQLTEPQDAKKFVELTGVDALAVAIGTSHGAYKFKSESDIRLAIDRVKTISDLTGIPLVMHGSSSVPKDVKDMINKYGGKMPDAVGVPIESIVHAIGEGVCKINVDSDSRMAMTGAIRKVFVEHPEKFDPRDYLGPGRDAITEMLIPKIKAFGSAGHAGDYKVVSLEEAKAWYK
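Giardia FBPA (40 nM reagent) was preincubated 10 min at RT with compound (up to 57.5 uM final), then substrate plus GAPDH/TPI/NAD/arsenate coupling system with diaphorase/resazurin was added; resorufin fluorescence (525/598 nm) was read after 20 min.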
CHX counter – counter-screen for Shiga toxin inhibitors: cycloheximide protein synthesis inhibition | 12% of 300,000 active | AID 2314 | cell reporter, cycloheximide protein synthesis inhibition counterscreen | max response, %; in the data active = max response mostly above about 13%, no sharp cut-off; inactive = mostly below about 14%; note: read at 38.3 µM for the half of the compounds with a filed dose
Shiga toxin inh – inhibitors of Shiga toxin in Vero cells | Vero cells, Shiga toxin protein synthesis inhibition reporter | inhibition, % at 38.7 µM | 9.2% of 290,000 active | AID 2315; in the data active = inhibition mostly above about 28%, no sharp cut-off; inactive = mostly below about 43%
Of the large screens only hits and unclear results are named; the others gave an inactive call. Unless noted, calls come from the whole dose curve; as a rule, active = well fitted curve in the direction sought with a large enough effect; inconclusive = small, poorly fitted or top-dose-only effect, or another doubt; inactive = no such curve, though single readings can be large; an effect the other way counts as inactive or inconclusive.

COc1cc(/C=c2\sc3n(c2=O)C(c2ccccc2)C(c2ccccc2)=NN=3)ccc1O (centres undefined)	none
Cc1nc(NC(=O)c2ccc(Br)o2)ccc1Br	CHX counter 36, Shiga toxin inh 63
CN1CCC(=NNC(=O)c2ccco2)CC1	CHX counter 66.6, Shiga toxin inh 78.6
NNc1nc2c(Cl)c(Cl)ccc2s1	RE007 growth inh inconclusive, CHX counter 25, Shiga toxin inh 30
CC1CCc2c(sc(NC(=S)NC(=O)c3ccccc3)c2C#N)C1 (centres undefined)	CHX counter 21.3, Shiga toxin inh 65.4
C/C(=N\NC(=O)c1ccco1)c1ccc(NC(=O)C(F)(F)F)cc1	CHX counter 57, Shiga toxin inh 61
Cc1cc(C)n2nc(SCc3nc4ccccc4[nH]3)nc2n1	Shiga toxin inh active
Cc1cc2nc(-c3ccc(SCc4ccccc4C#N)nc3)[nH]c2cc1C	CHX counter 34, Shiga toxin inh 46
O=C(CCC1CCCC1)Nc1ccc(Br)cn1	CHX counter 17.8, Shiga toxin inh 89.2
CC(C)(C)[C@@H]1C=C(C(=O)NCc2ccccc2)O[C@H](OCc2ccc(CO)cc2)C1	FBPA Giardia inh inconclusive
CCOc1ccc(-c2nc3ccc(-c4nc5ccc(N6CCN(C)CC6)cc5[nH]4)cc3[nH]2)cc1	none (no result: RE007 growth inh, Tb PYK inh, LmPK inh)
CC(C)C(=O)Nc1nnc(CCc2nnc(NC(=O)C(C)C)s2)s1	none
CC(=O)Oc1ccc(C(=O)Nc2cccc(NC(=O)c3ccco3)c2)cc1	none
Cc1cc(C)cc(NC(=O)C(=O)NCc2ccccn2)c1	none
O=C(CCc1nnc(Cc2c[nH]c3ccccc23)o1)NCCC1CCCCO1 (centres undefined)	none (no result: LmPK inh, FBPA Giardia inh, CHX counter, Shiga toxin inh)
CN1CCN(S(=O)(=O)c2ccc(NC(=O)COc3ccccc3)cc2)CC1	none
COc1ccc(Br)cc1S(=O)(=O)NCc1ccccn1	none
COc1cccc(OCc2cc(C(=O)NCc3ccc4c(c3)OCO4)no2)c1	CHX counter 44, Shiga toxin inh 48 (no result: FBPA Giardia inh)
CCN(CC)S(=O)(=O)c1cc(C(=O)OCC(=O)Nc2ccc(-c3nc4ccc(C)cc4s3)cc2)ccc1F	CHX counter 63, Shiga toxin inh 92
O=C(CSc1ncn[nH]1)c1cccc([N+](=O)[O-])c1	FBPA Giardia inh inconclusive
CCCCCn1c(=O)c(C(=O)Nc2ccccc2C)c(O)c2ccccc21	CHX counter 34 (no result: Shiga toxin inh)
O=C1Nc2ccccc2/C1=N\c1sc2c(c1C(=O)Nc1ccccc1)CCCC2	Shiga toxin inh 22 (no result: Tb PYK inh)
C=C(C)C1CC=C(C)/C(=N/NC(=O)CCC(=O)Nc2ccccc2Cl)C1 (centres undefined)	none
CCC(C)c1ccc(N(C(=O)c2ccco2)C(C(=O)NC2CCCC2)c2cccnc2)cc1 (centres undefined)	CHX counter 39, Shiga toxin inh 94
CCOC(=O)c1sc(NC(=O)CC2OC(=O)c3ccccc32)nc1C (centres undefined)	none (no result: LmPK inh, FBPA Giardia inh, CHX counter, Shiga toxin inh)
CN1/C(=C\C(=O)COc2ccc3c(c2)OCO3)C(C)(C)c2ccccc21	CHX counter 11
O=C(N/N=C/c1cc2ccccc2nc1Cl)[C@H]1C[C@@H]1c1ccccc1	none
O=C(Nc1ccccc1Cl)Nc1cccnc1Cl	none
O=C1C=C(Nc2ccc(F)cc2)c2ccccc2C1=O	none (no result: LmPK inh, FBPA Giardia inh, CHX counter, Shiga toxin inh)
Cn1c(=O)[nH]c(=O)c2c1nc(Br)n2Cc1ccc(Cl)cc1	none (no result: LmPK inh, FBPA Giardia inh, CHX counter, Shiga toxin inh)
COc1ccc(N=C2SC(CC(=O)Nc3ccccc3F)C(=O)N2Cc2ccco2)cc1 (centres undefined)	CHX counter 21.4
N/C(=N\OC(=O)CC1CCCCC1)c1cccc(Br)c1	CHX counter 44, Shiga toxin inh 55 (no result: FBPA Giardia inh)
CN(C(=O)c1cccnc1)c1nnc(-c2ccccn2)s1	CHX counter 51
Cc1ccc(OCCNC(=O)c2cc(=O)[nH]c3ccccc23)cc1	none
C=Cc1ccc(Cn2c(=O)n(-c3ccc(C)cc3)c(=O)c3c2c2cc(OC)ccc2n3C)cc1	none (no result: RE007 growth inh, LmPK inh, FBPA Giardia inh, CHX counter, Shiga toxin inh)
COC(=O)c1ccc(NC(=O)C2CCCO2)cc1 (centres undefined)	CHX counter 38, Shiga toxin inh 35
NC(=O)c1ccc(-c2ncc(-c3ccccc3)o2)cc1	CHX counter 44, Shiga toxin inh 85
O=C(CSc1ccc(-c2cccc([N+](=O)[O-])c2)nn1)N1CCCCCC1	CHX counter 19.4
COc1ccc(C(=O)N2C(=S)NC(=O)/C2=C\c2ccc(C)cc2)cc1	CHX counter 22
Cc1nc(SCc2ccc(Cl)cc2)ncc1C(=O)O	Shiga toxin inh 60
Cc1ccc(Nc2nc(N)nc(-c3oc4ccccc4c3C)n2)cc1	CHX counter 23, Shiga toxin inh 46
